PubChem BioAssay (Tox21)
“And” between values parts separate entries of the source, which are not always exact repeats. Identical values can stand only once. Unmarked numbers belong to inactive results. Records with an inconclusive call do not appear. A call without a number means that no potency is given here. The source made the active and inactive calls. Unless noted, calls come from the whole dose curve.

Legend:
[1] = Nuclear factor erythroid 2-related factor 2/antioxidant responsive element (Nrf2/ARE) small molecule agonists: luciferase reporter gene qHTS assay in human keratinocytes (AID 1919969); note: nearly all actives have a fitted effect of over 35% in size; note: potency is the fitted concentration of half-maximal effect
[2] = target: Gonadotropin-releasing hormone receptor (Homo sapiens) (UniProt P30968); assay: Human gonadotropin-releasing hormone receptor (GnRHR) small molecule agonists, calcium flux assay in GnRHR-HEK293 cells (AID 1920063); note: nearly all actives have a fitted effect of over 35% in size; note: potency is the fitted concentration of half-maximal effect
Sequence of Gonadotropin-releasing hormone receptor (Homo sapiens) (P30968 whole entry, looked up): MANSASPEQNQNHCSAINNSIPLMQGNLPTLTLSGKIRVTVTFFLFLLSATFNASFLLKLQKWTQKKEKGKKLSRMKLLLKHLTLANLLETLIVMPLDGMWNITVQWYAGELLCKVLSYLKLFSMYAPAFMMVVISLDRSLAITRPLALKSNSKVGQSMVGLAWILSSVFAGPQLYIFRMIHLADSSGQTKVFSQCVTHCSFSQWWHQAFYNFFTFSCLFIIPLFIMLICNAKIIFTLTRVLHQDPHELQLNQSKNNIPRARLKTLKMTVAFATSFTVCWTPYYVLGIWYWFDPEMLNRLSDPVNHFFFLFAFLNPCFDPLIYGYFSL
Procedure, shortened: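 Calcium-dye fluorescence, Ex/Em=480/540, recorded every 1 sec over 3 min after compound addition to GnRHR-HEK293 cells. Cells had been seeded 18 hours earlier and dye-loaded for 1 hour at 37 C. Fifteen concentrations, triplicates.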

[3] = target: KiSS-1 receptor (Homo sapiens) (UniProt Q969F8); assay: Human kisspeptin (KISS1R) small molecule agonists, calcium flux assay in KISS1R-HEK293 cells (AID 1920064; active = well fitted activation curve with a large enough effect in the repeat runs)
Sequence of KiSS-1 receptor (Homo sapiens) (Q969F8 whole entry, looked up): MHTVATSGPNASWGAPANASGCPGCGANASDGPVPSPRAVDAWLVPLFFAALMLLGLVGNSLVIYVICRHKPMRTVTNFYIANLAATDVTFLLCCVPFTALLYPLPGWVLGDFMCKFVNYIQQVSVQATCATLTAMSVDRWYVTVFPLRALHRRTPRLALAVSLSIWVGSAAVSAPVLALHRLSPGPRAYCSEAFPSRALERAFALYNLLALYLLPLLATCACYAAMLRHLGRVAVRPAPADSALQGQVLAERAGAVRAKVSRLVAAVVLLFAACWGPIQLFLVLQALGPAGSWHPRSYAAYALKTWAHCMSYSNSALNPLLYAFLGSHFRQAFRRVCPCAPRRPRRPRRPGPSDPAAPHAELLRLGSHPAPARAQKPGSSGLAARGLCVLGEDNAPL
Procedure, shortened: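 Calcium flux read-out: kinetic fluorescence at Ex/Em=480/540, 1 s intervals over 3 min, after pin-tool compound addition to dye-loaded KISS1R-HEK293 cells. Fifteen concentrations, triplicates.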

[4] = G protein-coupled receptor (GPCR) small molecule agonists, calcium flux assay: HEK293 wild type cell line counter screen (AID 1920065)
Procedure, shortened: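 Agonist mode; 18 h seeding at 37 C, 1 h dye load at 37 C; compounds pinned from DMSO, ATP as positive control; kinetic fluorescence 480/540 nm, 3 min, 1 s reads; 15 concentrations, triplicate.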

[5] = p53 small molecule agonists, cell-based qHTS assay with human liver microsomes (AID 1963577)
Procedure, shortened: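 p53RE-bla reporter cells were pre-incubated 5 h at 37 C, then treated with compounds plus human liver microsomes (0.5 mg/mL final) and NADPH (0.5 mg/mL final) for 16 h at 37 C. Beta-lactamase activity was read by LiveBLAzer fluorescence after 2 h at room temperature.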

[6] = p53 small molecule agonists, cell-based qHTS assay with rat liver microsomes (AID 1963578); note: potency is the fitted concentration of half-maximal effect
Procedure, shortened: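 p53RE-bla cells were exposed to compounds together with rat liver microsomes (0.5 mg/mL final) and NADPH (0.5 mg/mL final) for 16 h at 37 C, then read by LiveBLAzer beta-lactamase fluorescence after 2 h at room temperature.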

[7] = p53 small molecule agonists, cell-based qHTS assay with human liver microsomes: qHTS cell viability counter screen (AID 1963579); note: nearly all actives have a fitted effect of over 45% in size; note: potency is the fitted concentration of half-maximal effect
Procedure, shortened: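 p53RE-bla cells (4,000/well) were pre-incubated 5 h at 37 C, then given compounds in DMSO plus human liver microsomes (0.5 mg/mL final) and NADPH (0.5 mg/mL final) for 16 h at 37 C. Viability was read by CellTiter-Glo luminescence.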

[8] = target: 5-hydroxytryptamine receptor 2A (Homo sapiens) (UniProt P28223); assay: 5-hydroxytryptamine receptor 2A (HTR2A) small molecule antagonists, cell-based qHTS assay (AID 1963586); note: nearly all actives have a fitted effect of over 45% in size; note: potency is the fitted concentration of half-maximal effect
Sequence of 5-hydroxytryptamine receptor 2A (Homo sapiens) (P28223 whole entry, looked up): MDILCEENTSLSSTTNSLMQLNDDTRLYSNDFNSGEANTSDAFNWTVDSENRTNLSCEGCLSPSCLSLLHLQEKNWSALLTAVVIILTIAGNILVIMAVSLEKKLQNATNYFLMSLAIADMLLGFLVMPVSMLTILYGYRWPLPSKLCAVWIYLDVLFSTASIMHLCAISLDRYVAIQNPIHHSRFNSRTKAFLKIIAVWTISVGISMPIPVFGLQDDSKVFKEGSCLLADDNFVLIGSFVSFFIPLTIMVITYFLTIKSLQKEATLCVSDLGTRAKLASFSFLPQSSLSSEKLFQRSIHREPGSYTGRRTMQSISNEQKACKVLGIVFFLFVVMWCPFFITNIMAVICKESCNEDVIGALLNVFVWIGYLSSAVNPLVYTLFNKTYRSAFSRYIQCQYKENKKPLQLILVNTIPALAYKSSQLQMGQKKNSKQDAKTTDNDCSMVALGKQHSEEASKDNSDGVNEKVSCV
Procedure, shortened: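 CHO cells stably expressing human HTR2A were plated for 18 h at 37 C, then loaded with calcium dye for 1 h. Compounds were preincubated 5 min at room temperature before DOI (4 nM solution) was added. Kinetic fluorescence was read for 3 min.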

[9] = target: Muscarinic acetylcholine receptor M1 (Homo sapiens) (UniProt P11229); assay: Cholinergic receptor muscarinic 1 (CHRM1) small molecule antagonists, cell-based qHTS assay (AID 1963588); note: nearly all actives have a fitted effect of over 40% in size; note: potency is the fitted concentration of half-maximal effect
Sequence of Muscarinic acetylcholine receptor M1 (Homo sapiens) (P11229 whole entry, looked up): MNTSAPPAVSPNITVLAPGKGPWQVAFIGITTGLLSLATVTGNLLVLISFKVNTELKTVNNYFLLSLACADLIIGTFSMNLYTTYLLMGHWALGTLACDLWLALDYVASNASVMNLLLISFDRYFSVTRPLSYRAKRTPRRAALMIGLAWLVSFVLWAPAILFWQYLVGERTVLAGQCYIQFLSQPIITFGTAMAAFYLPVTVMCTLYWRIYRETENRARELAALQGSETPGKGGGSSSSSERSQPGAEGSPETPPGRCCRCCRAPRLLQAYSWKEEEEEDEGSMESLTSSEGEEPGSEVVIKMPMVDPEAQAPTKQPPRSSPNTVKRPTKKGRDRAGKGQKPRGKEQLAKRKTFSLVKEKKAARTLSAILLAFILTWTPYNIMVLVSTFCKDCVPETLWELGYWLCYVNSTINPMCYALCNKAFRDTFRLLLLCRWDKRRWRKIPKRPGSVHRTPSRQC
Procedure, shortened: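 Compounds were tested at 15 concentrations in three independent runs. Dye-loaded CHRM1-CHO cells were exposed 5 min at room temperature before stimulation by acetylcholine added at 50nM. Intracellular calcium was read kinetically on FDSS for 3 min.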

[10] = target: Muscarinic acetylcholine receptor M1 (Homo sapiens) (UniProt P11229); assay: Cholinergic receptor muscarinic 1 (CHRM1) small molecule agonists, cell-based qHTS assay (AID 1963589); note: nearly all actives have a fitted effect of over 35% in size
Procedure, shortened: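 Calcium flux read-out: kinetic fluorescence at 1 sec intervals after pin-tool compound addition to dye-loaded CHRM1-CHO cells (human M1). Agonist mode; 15 concentrations tested in triplicate independent runs.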

[11] = target: Beta-2 adrenergic receptor (Homo sapiens) (UniProt P07550); assay: Adrenergic beta2 receptor (ADRB2) small molecule antagonists, cell-based qHTS assay (AID 1963592); note: nearly all actives have a fitted effect of over 50% in size; note: potency is the fitted concentration of half-maximal effect
Sequence of Beta-2 adrenergic receptor (Homo sapiens) (P07550 whole entry, looked up): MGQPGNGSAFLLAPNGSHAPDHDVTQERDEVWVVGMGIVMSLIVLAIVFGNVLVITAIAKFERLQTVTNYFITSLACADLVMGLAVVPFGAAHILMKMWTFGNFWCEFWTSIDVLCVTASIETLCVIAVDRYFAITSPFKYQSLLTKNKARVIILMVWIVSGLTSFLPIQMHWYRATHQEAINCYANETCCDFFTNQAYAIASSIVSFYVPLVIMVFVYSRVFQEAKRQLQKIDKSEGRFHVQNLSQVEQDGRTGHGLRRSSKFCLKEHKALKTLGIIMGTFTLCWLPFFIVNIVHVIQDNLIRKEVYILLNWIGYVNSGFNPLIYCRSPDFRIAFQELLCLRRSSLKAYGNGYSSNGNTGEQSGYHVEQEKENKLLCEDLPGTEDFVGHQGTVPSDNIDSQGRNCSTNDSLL
Procedure, shortened: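 Assay format: CHO-ADRB2 cells, 18-20hr seeding at 37C/5% CO2, then compound plus 1nM isoproterenol agonist mix for 0.5hr RT. Homogeneous time-resolved fluorescence cAMP detection after 1hr, expressed as 665/615 nm ratio.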

[12] = target: D(2) dopamine receptor (Homo sapiens) (UniProt P14416); assay: Dopamine D2 receptor (DRD2) small molecule agonists, cell-based qHTS assay (AID 1963594); note: nearly all actives have a fitted effect of over 35% in size
Sequence of D(2) dopamine receptor (Homo sapiens) (P14416 whole entry, looked up): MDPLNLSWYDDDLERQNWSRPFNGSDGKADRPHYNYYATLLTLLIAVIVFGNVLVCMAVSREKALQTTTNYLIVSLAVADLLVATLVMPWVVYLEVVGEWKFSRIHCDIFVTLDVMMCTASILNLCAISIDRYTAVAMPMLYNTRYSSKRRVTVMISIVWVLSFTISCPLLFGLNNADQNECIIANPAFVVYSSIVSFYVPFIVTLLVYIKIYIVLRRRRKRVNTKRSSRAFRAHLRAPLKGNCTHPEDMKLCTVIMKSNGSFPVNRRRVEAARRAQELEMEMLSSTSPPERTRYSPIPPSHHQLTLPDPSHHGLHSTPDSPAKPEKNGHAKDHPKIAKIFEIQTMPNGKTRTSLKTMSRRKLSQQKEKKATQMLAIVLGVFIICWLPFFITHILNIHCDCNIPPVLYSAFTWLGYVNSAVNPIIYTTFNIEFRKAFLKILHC
Procedure, shortened: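 HEK293 cells stably expressing human DRD2, pre-treated with PDE inhibitor Ro20-1724 (0.1 mM final) and compound 10 min at room temperature, then stimulated with NKH477 (200nM […]) for 30 min. cAMP read by HTRF (665/620 nm).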

[13] = target: 5-hydroxytryptamine receptor 2A (Homo sapiens) (UniProt P28223); assay: 5-hydroxytryptamine receptor 2A (HTR2A) small molecule agonists, cell-based qHTS assay (AID 1963587); note: nearly all actives have a fitted effect of over 30% in size; note: potency is the fitted concentration of half-maximal effect
Procedure, shortened: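 CHO cells stably expressing human HTR2A, plated 18 h, loaded with calcium dye 1 h at 37 C. Agonist mode: compounds added and intracellular calcium fluorescence recorded kinetically for 2 min at 1 sec intervals.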

[14] = target: Beta-2 adrenergic receptor (Homo sapiens) (UniProt P07550); assay: Adrenergic beta2 receptor (ADRB2) small molecule agonists, cell-based qHTS assay (AID 1963593);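 note: CHO cells stably overexpressing human ADRB2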
Procedure, shortened: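 CHO cells stably over-expressing ADRB2 were plated overnight at 37C, then dosed with compounds plus a stimulation mix containing 100uM IBMX and 25uM Ro-20-1724 for 0.5hr at room temperature. cAMP was measured by HTRF competition, 1hr.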

[15] = target: D(2) dopamine receptor (Homo sapiens) (UniProt P14416); assay: Dopamine D2 receptor (DRD2) small molecule antagonists, cell-based qHTS assay (AID 1963595; active = well fitted inhibition curve with a large enough effect in the signal ratio in the repeat runs, with a control signal flat; the % refers to the signal ratio; note: potency is the fitted concentration of half-maximal effect)
Procedure, shortened: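 HEK293 cells stably expressing DRD2, preincubated with 0.1 mM Ro20-1724 and compounds 10 min, were stimulated with 200 nM NKH477 plus 12 nM quinpirole for 30 min at room temperature; cAMP measured by HTRF (665/620 nm).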

[16] = p53 small molecule agonists, cell-based qHTS assay with rat liver microsomes: qHTS cell viability counter screen (AID 1963580); note: nearly all actives have a fitted effect of over 45% in size
Procedure, shortened: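 Cytotoxicity counter screen: intracellular ATP measured by CellTiter-Glo luminescence in the same wells as the beta-lactamase reporter read, on HCT-116 p53RE-bla cells exposed 16 h at 37 C to compounds with rat liver microsomes and NADPH, each 0.5 mg/mL final.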

[17] = p53 small molecule agonists, cell-based qHTS assay: qHTS cell viability counter screen (AID 1963581); note: nearly all actives have a fitted effect of over 45% in size
Procedure, shortened: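 Cytotoxicity read-out: ATP-based luminescence (CellTiter-Glo, 30 min RT) measured in the same wells as the p53 reporter assay, HCT-116 p53RE-bla cells, 16 h compound exposure at 37 C.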

[18] = p53 small molecule agonists, cell-based qHTS assay (AID 1963582; active = well fitted activation curve with a large enough effect in the signal ratio in the repeat runs, not every such curve was filed as active; the % refers to the signal ratio; note: potency is the fitted concentration of half-maximal effect)
Procedure, shortened: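 Fluorescence intensity read-out of a beta-lactamase reporter under a p53 response element. Cells were exposed to DMSO-dissolved compounds for 16 h at 37 C, then developed with FRET substrate for 2 h at RT.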

[19] = cAMP Responsive Elements (CRE) small molecule antagonists, cell-based qHTS assay (AID 1963591; active = well fitted inhibition curve with a large enough effect in the signal ratio in the repeat runs, not every such curve was filed as active; the % refers to the signal ratio; note: potency is the fitted concentration of half-maximal effect)
Procedure, shortened: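 HEK293T CRE-bla; 18 h preincubation; compound pin-transfer; NKH477 0.25 uM final, 3 h, 37 C; LiveBLAzer FRET substrate 2 h RT.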

[20] = cAMP Responsive Elements (CRE) small molecule agonists, cell-based qHTS assay (AID 1963590)
Procedure, shortened: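 Beta-lactamase reporter readout: LiveBLAzer B/G FRET substrate, 2 h at room temperature, added after 3 h compound treatment of CRE-bla HEK 293T cells at 37 C/5% CO2.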

Structure (SMILES)	Potency [1]	Potency [2]	Potency [3]	Potency [4]	Potency [5]	Potency [6]	Potency [7]	Potency [8]	Potency [9]	Potency [10]	Potency [11]	Potency [12]	Potency [13]	Potency [14]	Potency [15]	Potency [16]	Potency [17]	Potency [18]	Potency [19]	Potency [20]
CCCCc1oc2ccc(NS(C)(=O)=O)cc2c1C(=O)c1ccc(OCCCN(CCCC)CCCC)cc1	inactive	inactive	inactive	inactive	inactive	inactive	inactive	inactive	inactive	inactive	inactive	inactive								
CC1=C(/C=C/C(C)=C/C=C/C(C)=C/C=O)C(C)(C)CCC1	27.1 µM (active)	inactive	inactive	inactive	inactive	inactive		inactive	inactive	inactive	inactive	inactive	inactive	inactive	inactive					
CCN(CC)C(=O)c1cc(S(=O)(=O)Cc2ccccc2)c(N2CCC(c3ccccc3)CC2)cc1N(CC)CCN(C)C	inactive	inactive	inactive	inactive	inactive	inactive				inactive	24.1 µM (active)	inactive	inactive		21.4 µM (active)	inactive	inactive			
Cc1cc(O)ccc1O	24.6 µM (active)	inactive	inactive	inactive	inactive	inactive		inactive	inactive	inactive	inactive		inactive			inactive	inactive			
CCCCCCCOC(=O)c1ccc(O)cc1	inactive	inactive	inactive	inactive	inactive	inactive	36.4 µM (active)	inactive	inactive	inactive	inactive	inactive	38.9 µM (active)	inactive	inactive			inactive	38.6 µM (active) and 45.2 µM (active)	
CN(C)CC/C=C1\c2ccccc2Sc2ccc(Cl)cc21	inactive	inactive	inactive	inactive	inactive	inactive		0.0729 µM (active)	inactive	inactive	inactive	inactive	inactive		0.531 µM (active)	inactive	inactive		inactive	
CCc1cc(Cc2cc(CC)c(N)c(CC)c2)cc(CC)c1N	inactive	inactive	inactive	inactive	inactive	inactive		inactive	inactive	inactive			inactive		54.5 µM (active)				inactive	
CC(CN)CC(C)(C)CCN (stereo not drawn)	inactive	inactive	inactive	inactive	inactive	inactive		inactive	10.8 µM (active)		inactive	inactive	inactive		inactive	inactive	inactive	inactive		inactive
CN(C)[C@@H](CCOc1cccc2ccccc12)c1ccccc1	inactive	inactive	inactive	inactive	inactive	inactive		3.26 µM (active)		inactive	inactive	inactive	10.7 µM (active)		inactive	inactive	inactive	inactive		
O=C1CCC/C=C\CCCCCCCCCC1	54.5 µM (active)	inactive	inactive	inactive	inactive	inactive		inactive	inactive	inactive	inactive	inactive	inactive	inactive			inactive	inactive		inactive
Cc1c(C(=O)O)c(O)cc2c1C(=O)c1c(O)c([C@@H]3O[C@H](CO)[C@@H](O)[C@H](O)[C@H]3O)c(O)c(O)c1C2=O	inactive	inactive	inactive	inactive	inactive	inactive	inactive	inactive	inactive	inactive			inactive					inactive	inactive	inactive
C=CC(C)(CCC=C(C)C)OC(=O)/C=C/c1ccccc1 (stereo not drawn)	68.6 µM (active)	inactive	inactive	inactive	inactive	inactive		inactive	inactive	inactive	inactive	inactive	inactive		inactive		inactive	inactive	inactive	inactive
CCCOc1ccc2nc(NC(=O)OC)[nH]c2c1	7.5 µM (active)	inactive	inactive	inactive	inactive	inactive		inactive	inactive	inactive	inactive	inactive	inactive		inactive	inactive				
CCCCCCCCCCCCOCCOS(=O)(=O)O	inactive	38.9 µM (active)	inactive	inactive	inactive	inactive				inactive	inactive	inactive		inactive	inactive	inactive		inactive		
CO[C@@]12[C@H](COC(N)=O)C3=C(C(=O)C(C)=C(N)C3=O)N1C[C@@H]1N[C@@H]12	11.9 µM (active)	inactive	inactive	inactive	inactive	4.46 µM (active)	inactive										inactive	15.8 µM (active)	inactive	inactive
